# Measured values from PMC7826789 (International Journal of Molecular Sciences, 2021).
smiles,measurement,setting,value
CNS(=O)(=O)c1ccc(N(C)C)c(Nc2ncnc3cc(OC)c(OC)cc23)c1 [GSK114],Kinases covered,ZAK,ZAK
CCCS(=O)(=O)Nc1ccc(F)c(-n2cc(-c3cncc(OC)c3)nn2)c1F [BI00865461],Kinases covered,ZAK,ZAK
NC(=O)c1cccnc1COc1cc(-c2ccc(N3CCOCC3)nc2)cc2ncccc12 [BI01125081],Kinases covered,ZAP70,ZAP70
O=C1Nc2ccc(I)cc2C1=Cc1cc(Br)c(O)c(Br)c1 [GW305074X],Kinases covered,cRAF,cRAF
CCn1c(-c2nonc2N)nc2cncc(CNC3CCNCC3)c21 [SB-747651A],Kinases covered,p70S6K,p70S6K
